CaV13 FRET inh – Disruptors of the CACNA1D IQ motif to Ca2+-dependent inactivation inhibitor domain association, primary screening, Förster resonance energy transfer in intact living …; HEK cells, CFP/YFP FRET ICDI-IQ, plate reader, 10 min; percent FRET-ratio fall versus neutral wells; hit rate 0.098% among 340,000; inhibition, % at 12.3 µM;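 active = mean replicate inhibition of at least 30% and at least 1% of replicates passing that level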
Granule exo inh – LAMP-1 surface exposure blockers, TALL-104 cells – cell-based, flow cytometry, MLPCN library, primary screen; inhibition, % at 10 µM; TALL-104 LAMP-1 surface exposure; cells stimulated with thapsigargin and PMA; hit rate 0.66% among 360,000; AID 651702, 2012;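 active = inhibition above about 55%, limit read from the data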
VLA-4 inh – inhibition in human VLA-4 binding assay, primary screen, VLA-4 allosteric modulator project, MLPCN library, flow cytometry, VLA-4 expressing cells; Integrin alpha-4 (Homo sapiens), P13612; ligand binding flow cytometry; inhibition, % (about 7 µM as worked out from the volumes in the protocol); hit rate 0.2% among 330,000; AID 2557, 2010; in the data active = inhibition above about 50%
Target sequence (P13612 whole entry, looked up): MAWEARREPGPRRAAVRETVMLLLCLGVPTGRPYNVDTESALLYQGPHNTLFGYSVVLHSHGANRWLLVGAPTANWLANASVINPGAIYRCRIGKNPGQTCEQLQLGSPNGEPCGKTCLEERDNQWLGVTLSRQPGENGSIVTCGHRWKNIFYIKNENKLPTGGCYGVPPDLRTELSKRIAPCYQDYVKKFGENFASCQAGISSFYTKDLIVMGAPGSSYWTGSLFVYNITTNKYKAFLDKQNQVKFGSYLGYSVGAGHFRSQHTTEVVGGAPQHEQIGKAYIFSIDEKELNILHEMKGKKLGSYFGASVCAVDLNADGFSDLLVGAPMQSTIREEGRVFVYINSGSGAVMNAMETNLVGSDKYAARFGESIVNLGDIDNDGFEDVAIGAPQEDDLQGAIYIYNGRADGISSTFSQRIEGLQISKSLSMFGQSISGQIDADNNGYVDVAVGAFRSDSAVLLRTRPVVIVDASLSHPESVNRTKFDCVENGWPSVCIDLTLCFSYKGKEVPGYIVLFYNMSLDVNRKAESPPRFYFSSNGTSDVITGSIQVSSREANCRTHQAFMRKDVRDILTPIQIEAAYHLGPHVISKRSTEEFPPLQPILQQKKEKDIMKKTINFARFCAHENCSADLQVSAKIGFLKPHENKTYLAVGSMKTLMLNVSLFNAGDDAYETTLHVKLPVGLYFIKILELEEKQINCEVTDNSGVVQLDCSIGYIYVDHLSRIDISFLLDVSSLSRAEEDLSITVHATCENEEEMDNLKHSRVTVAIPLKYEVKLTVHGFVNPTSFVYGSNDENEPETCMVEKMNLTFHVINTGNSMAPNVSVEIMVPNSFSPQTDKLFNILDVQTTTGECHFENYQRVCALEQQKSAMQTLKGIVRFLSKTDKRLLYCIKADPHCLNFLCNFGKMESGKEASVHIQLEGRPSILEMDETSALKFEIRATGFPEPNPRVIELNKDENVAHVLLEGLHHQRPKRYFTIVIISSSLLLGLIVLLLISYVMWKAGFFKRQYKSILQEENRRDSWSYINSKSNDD
ABCB6 inh 2 – ABCB6 transporter inhibitors, primary screen, K562-ABCB6 cells, flow cytometry, MLPCN library | ATP-binding cassette sub-family B member 6 (Homo sapiens), Q9NP58 | K562-ABCB6 porphyrin accumulation, 1 h; active compounds read low | fluorescence ratio to DMSO, % at 10 µM | hit rate 0.19% among 360,000 | AID 602162, 2011;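 active = fluorescence ratio to DMSO below 75%, the collection mean minus 3 SD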;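 also: signal is porphyrin accumulated inside mitochondria; lower ratio means ABCB6 inhibition with less porphyrin fluorescence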
Granule exo CP1 – inhibitors of lytic granule exocytosis, confirmation, TALL-104 cells, flow cytometry, Cherry Pick01; hit rate 11% among 1,500; LAMP-1 externalization; stimulated with PMA plus thapsigargin; shares compounds with Granule exo inh; inhibition, % at 10 µM; in the data active = inhibition above about 60%
Numbers stand for hits; n = inactive; x = no result shown. Only some compounds are listed: those with a hit (about 1.1% of all), similar ones and a draw of the others.

SMILES	CaV13 FRET inh	Granule exo inh	VLA-4 inh	ABCB6 inh 2	Granule exo CP1
CCC1C(=O)C(CC)C(c2ccccc2)NC1c1ccccc1 (stereo not given)	n	60.6	n	n	n
COc1ccccc1N(CC(=O)Nc1ccc2c(c1)OCCO2)S(C)(=O)=O	n	n	n	n	x
NC(=O)[C@@H]1CCCN1C(=O)[C@H](CCc1ccccc1)NC(=O)[C@H]1O[C@@H](n2cnc3c(N)ncnc32)[C@H](O)[C@@H]1O	n	x	x	x	x
CCn1nc(C)cc1C(=O)NC1CCCc2c1cnn2-c1ccc(C)c(C)c1 (stereo not given)	n	60	n	n	n
C[C@H]1CN(C(=O)OC(C)(C)C)CCN1c1ccc(N2CCS(=O)(=O)CC2)c(C#N)c1	n	x	x	x	x
NNC(=O)c1c(O)c2cccc3c2n(c1=O)CCC3	n	n	n	n	x
Cc1cc(Br)cc(Cl)c1OCC(=O)N1CCN(C(=O)c2ccco2)CC1	n	89.1	n	n	n
O=C(C(=O)N1CCC(CNS(=O)(=O)c2ccc(C(F)(F)F)cc2)CC1)c1cccs1	n	x	x	x	x
Cc1ccc2nc(-c3ccc(F)cc3)c(Cc3ccsc3)n2c1	n	x	x	x	x
COc1ccc(C(=O)CSc2cc(C)nc(SCC(=O)c3ccc(C)cc3)n2)cc1	x	55.6	n	n	n
CN1CCN(c2ccc(NC(=O)c3ccc(-c4ccc(Cl)cc4)o3)cc2)CC1	n	73	n	n	91
Cc1onc(-c2ccccc2Cl)c1C(=O)Nc1cccc2cccnc12	n	n	n	n	x
O=C(Nc1ccc2nc(-c3cccs3)c(-c3cccs3)nc2c1)N1CCOCC1	n	100.9	n	n	99.3
CCCCC[C@H](C)N1C[C@@H](COCc2ccccc2)Oc2cc(N3CC[C@H](N(C)C)C3)ccc2S1(=O)=O	n	75	x	n	n
C[C@H](c1ccccc1)N1C[C@@H](COCc2ccccc2)Oc2cc(N3CC[C@@H](N(C)C)C3)ccc2S1(=O)=O	n	63	x	n	n
Cc1cccc(C)c1OCC(O)CN(Cc1ccccc1O)C1CCCCC1 (stereo not given)	n	57	n	n	n
COc1ccccc1NC(=O)C1(c2ccccc2)CCCC1	n	85	n	n	n
COc1ccc(CCN2C(=O)c3ccccc3NC2c2cc(Cl)c(O)c(OC)c2)cc1 (stereo not given)	n	76.6	n	n	n
COc1ccccc1CNc1nc(NCc2ccc3occc3c2)c2sccc2n1	n	93	x	n	90
O=C(O)Cn1ncn(-c2ccc(OC(F)(F)F)cc2)c1=O	n	n	n	n	x
CCN1CCN(CCCNC(=O)c2ccc(/C=C3/Oc4ccccc4N(Cc4cccc(C)c4)C3=O)cc2)CC1	x	n	n	n	x
CCOc1ccc(C2Nc3cccc4cccc(c34)N2)cc1OC	n	56	n	n	n
O=C(CCc1nc(-c2ccccc2)c(-c2ccccc2)o1)OCc1ccc(Cl)cc1	n	n	n	n	x
Cc1cc(C(=O)CSc2nc3ccccc3[nH]2)c(C)n1CC1CCCO1 (stereo not given)	n	89.6	n	n	76.8
COc1ccc(CCN2CCCC(CN(C)Cc3cccc(OC)c3)C2)cc1 (stereo not given)	n	56.2	n	n	n
SMILES	CaV13 FRET inh	Granule exo inh	VLA-4 inh	ABCB6 inh 2	Granule exo CP1
COc1cc(CNC(C)c2ccccc2)cc(Br)c1OCc1ccccc1 (stereo not given)	n	87.7	n	n	n
O=C(NCc1ccc(C(F)(F)F)cc1)C12CN(Cc3ccccc3)CC1C(c1cccc([N+](=O)[O-])c1)=NO2 (stereo not given)	n	n	n	n	x
CC(C(=O)N1CCc2ccccc21)N1CCN(S(=O)(=O)c2ccc(C(F)(F)F)cc2)CC1 (stereo not given)	n	n	n	n	x
Cc1c(-c2ccc(F)cc2)[n+](=O)c2c(n1[O-])CCCCC2	n	n	n	n	x
CC(=O)Nc1ccc(SC[C@H](CC(C)C)N2CCN(CCc3ccccc3)CCC2=O)cc1	n	66.0	n	n	n
OC(COC(c1ccccc1)c1ccccc1)CN1CCN(c2cccc(Cl)c2)CC1 (stereo not given)	n	68	n	n	n
CC(C)(C)[C@@H]1CCC(=O)N(CC[C@H](Sc2ccc(Br)cc2)c2ccccc2)CC1	n	65.4	n	n	n
CCC(C(=O)OCC(=O)C1(O)CCC2C3CCC4=CC(=O)CCC4(C)C3C(O)CC21C)C(C)C (stereo not given)	n	n	x	n	x
O=C(O)CCCCCCCCCCCNC(=O)NC12CC3CC(CC(C3)C1)C2	n	80	n	n	n
Cc1cc(C(=O)OCC(=O)NC2(C#N)CCCCC2)c(C)o1	n	n	n	n	x
COc1ccc(C(=O)/C=C/Nc2ccc(S(=O)(=O)Nc3cc(OC)nc(OC)n3)cc2)c(OC)c1	n	n	n	n	x
OC(CNCCC(c1ccccc1)c1ccccc1)COc1ccccc1 (stereo not given)	n	74	n	n	n
CCN(Cc1ccccc1)C(=O)COC(=O)[C@@H]1CCCN1C(=O)c1cccs1	n	n	n	n	x
CCOC(=O)C1Nc2c(F)cc(C)cc2C2c3ccccc3CC12 (stereo not given)	n	n	n	n	x
CN(C)CCOc1ccc(C(C)(C)c2ccccc2)cc1	n	n	n	n	x
NCCc1c(-c2ccccc2)n(-c2ccccc2)c2ccccc12	n	91	x	n	70
COc1ccc(Br)cc1CN(C)C(=O)CNC(=O)c1ccc2ccccc2c1	n	58	n	n	n
CCOCCCNC(=O)NC12CC3CC(CC(C3)C1)C2	n	n	n	n	x
CCN(CC)CCOC(=O)c1ccc(N/C=C(/C#N)c2nc(-c3cccc(OC)c3)cs2)cc1	n	n	n	n	x
CCOC(=O)c1ccc(NC(=O)c2ccc(CN3CCc4ccccc4C3)cc2)cc1	n	70	n	n	n
Cc1ccc(N2CCN(S(=O)(=O)c3ccc4oc(=O)ccc4c3)CC2)c(C)c1	n	86	n	n	n
CCCOc1ccccc1NC(=O)/C=C/C(N)=O	n	66	n	n	n
O=C(CSc1nc2ccccc2c(=O)n1-c1ccccc1)NCc1ccc2c(c1)OCO2	n	n	n	n	x
O=C(CCO)c1ccc(O)cc1	x	n	n	n	x
CN1Cc2c(N3CCOCC3)nc3sc(C(=O)c4ccc(Br)cc4)c(N)c3c2CC1(C)C	n	61	n	n	75
COc1ccc(CN(C)CC2CCCN(CCc3ccc(F)cc3)C2)c(OC)c1OC (stereo not given)	n	70.0	n	n	n
N=c1n(CC(=O)c2cccs2)c2ccccc2n1Cc1ccccc1	n	n	n	n	x
O=C(Cc1ccccc1)NCC(=O)OCC(=O)c1ccc(OC(=O)c2ccccc2)cc1	n	n	n	n	x
Cc1ccc(C(=O)c2cc([N+](=O)[O-])ccc2N2CCCCC2)cc1C	n	n	n	n	x
CCS(=O)c1ccccc1C(=O)OCC(=O)Nc1ccc2ccccc2c1 (stereo not given)	n	n	n	n	x

Screens as filed in PubChem BioAssay.
